In all, about 59,000 sequences were measured (the read-out: median about -0.00055, lowest 2% from about -2 on). This is one part of a sample in which the lowest values are shown more often than they occur.
Test: Identification of proteins required for the processing of the EWS-FLI1 nascent transcript;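 note: robust z of luciferase light less the median z of siRNAs with the same seed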
Details: TC32 Ewing sarcoma NR0B1-luc vs CMV-luc (EWS-FLI1 target promoter against control promoter), 48 h; screened at 20 nM (by protocol)
Method in brief: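 Three siRNAs per gene, each in a separate well at 20 nM, were transfected into TC32 cells bearing either reporter construct. Luminescence was measured two days on, and per-gene comparison relied on seed-corrected Z values.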
For UCGCUGAUUAGCUUUCUCC against CUX2, the seed-corrected z-score was 0.0999. UCAGGGCAAAGUGGGAUGA against OXER1 showed a seed-corrected z-score of -2.06. For AAGGUUGCUCGUUCUAUGG against CASP5, the seed-corrected z-score was -2.33. In the case of UAUUAUCCAGGAUUAAUUC against TMED5, the seed-corrected z-score is reported as 0.444. Sequence UGAUUGGAAAGCUUGUUCU against ME3 has a seed-corrected z-score of 0.0737. Sequence UGAAUCAAAUGAUCUGACC against RAB9A has a seed-corrected z-score of 0.786. UGAUCUCAGUCCUCGCUGC against LINC01118 gave a seed-corrected z-score of -0.476. Sequence AACGGAACCUGUGAGAUCC against LARS2 has a seed-corrected z-score of -0.262. AAUGUGGUGAAUACCUCGC against TXLNA showed a seed-corrected z-score of 0.621. Work on AGGUCUUCAAAUACCGUUG against LACTB2 yielded a seed-corrected z-score of -2.32. In the case of UAACGAGAAAGACGGAUGC against CEP104, the seed-corrected z-score is reported as -0.248. Sequence UAUAGUUAAAUCCAUCAUC against CALU has a seed-corrected z-score of 0.272. For UGGGUUCUCAGGAACGGGU against PNKD, the seed-corrected z-score was 1.76. UCUGGUGUACAAGUAGUCC against FICD showed a seed-corrected z-score of 0.433. Sequence UUGUAGAUGCUGAAUGUCC against DNAAF1 has a seed-corrected z-score of 0.337. UACUGAACACUGGAAAUUC against FGFBP2 showed a seed-corrected z-score of 1.53. UAUUUAGCAAUGCAGAACU against RPP25L showed a seed-corrected z-score of 0.342. With UUAGAUACAGGUAUGAACA against OR4C45 the seed-corrected z-score was 0.478. In the case of AUCCUCACCAUGGACAACG against CELA3A, the seed-corrected z-score is reported as -0.518. In the case of UUUAUGACCUCAUUAAGUC against LHCGR, the seed-corrected z-score is reported as 0.284. With AGAUCUACUAGUUCUUGUG against LRCH1 the seed-corrected z-score was 0.758. For UAACUGUUUAGCGAUGUCC against TBC1D1, the seed-corrected z-score was -2.09. For UUGUUGAAAUGGAACUCCU against HOXB1, the seed-corrected z-score was 0.384. UUGUAUCCAAAGAUGAUUC against PLXDC2 gave a seed-corrected z-score of -0.0677. Work on AACAUCACCAAAUAGCUGG against LIMS1 yielded a seed-corrected z-score of 0.191. AUAAGACUGACCUUGGUUG against TFCP2L1 gave a seed-corrected z-score of -2.59. UUUUCUCCCUUUAUAAGGC against OXCT1 gave a seed-corrected z-score of 1.02. UCUUCGUCUGGGUCGUUUG against SIGLEC6 gave a seed-corrected z-score of -0.384. Work on UAGCUGUUCCUUGUAGUUG against NABP1 yielded a seed-corrected z-score of 0.675. With UCAACACCCAGGUAGCGGA against DUSP26 the seed-corrected z-score was -2.05. For UUAGUGAUCUGAUAGUGGG against POGLUT1, the seed-corrected z-score was 0.238. Sequence UACUCUUAAAGUGAUGUUA against PPP1R1C has a seed-corrected z-score of 0.297. For AAUGAUAUCUGUGAUCGCC against RABGEF1, the seed-corrected z-score was -0.242. With UUUGUCAGAAAACGCAUCC against GPR149 the seed-corrected z-score was -2.76. Work on AUACGUAUCCCGGACGCAG against SLC25A47 yielded a seed-corrected z-score of 2.25. Sequence UAGUUGAGAAGGUCGAAGU against SF3B5 has a seed-corrected z-score of -2.5. AAGUGGAACCGAUACUUCC against SPDYE14P gave a seed-corrected z-score of -0.205. Work on UAAGUUCUUGUAUCUUCCC against ATP6V1G3 yielded a seed-corrected z-score of 0.313. With UGUAGUACACUCUUGUUCU against GOLGA8G the seed-corrected z-score was -0.318. For UAGACUAGAAUGGUCACUC against DDIAS, the seed-corrected z-score was 0.728. Sequence UAGUAAAUGAACGAAGGCG against MAD2L1 has a seed-corrected z-score of 0.0839. UUUCUUAGAUGAGACAUUG against EBLN2 showed a seed-corrected z-score of -12.2. In the case of AAUGGAUCCAAAGAGGCUA against KIFC2, the seed-corrected z-score is reported as 0.744. AUAAAUGGUGGUUUAAGGU against METTL2B showed a seed-corrected z-score of -0.343. With UUGUUGUAAAGCACGAUGU against CHRNB4 the seed-corrected z-score was -0.439. Work on UUAGCUGCAAUUGCCUUCU against ZWINT yielded a seed-corrected z-score of -2.63. Sequence UCCUUUUCCACGACCAUCG against CCR2 has a seed-corrected z-score of -1.29. In the case of AAUACUCUCAGUUCGAAUG against TXNDC15, the seed-corrected z-score is reported as 0.939. Work on UAUAGGCACGCUGCUAUUC against DIRC2 yielded a seed-corrected z-score of -2.73. For UUCGAAGCAUCUUUUGGGC against RPL7P9, the seed-corrected z-score was -2.28. With AAAUGAUCUGGUUUCCUUC against OLFML1 the seed-corrected z-score was -0.829. UUUGGGCCUGCUGAAAUUG against RNF148 gave a seed-corrected z-score of 0.493. With UUCUGGAUUCUUGACCGCU against KRBOX4 the seed-corrected z-score was 0.0382. AGAGCACUGAGUAGAAUGC against MFSD9 gave a seed-corrected z-score of -1.44. For UCGGUAUUCGAUGUGGUCC against CD177, the seed-corrected z-score was 1.39. UUUGUAGCAGGUACAGGCC against EPPK1 gave a seed-corrected z-score of -0.0968. In the case of UUCGUUACAGAACUGACCG against YEATS2, the seed-corrected z-score is reported as -0.228. For UGUUGUAGCACUUGGCUUU against IFITM5, the seed-corrected z-score was -3.59. UGAGUUUCAUCAUAGUCUG against BMX showed a seed-corrected z-score of -4.87. UCGUGCUACACCAUGAGUC against CTTNBP2 showed a seed-corrected z-score of 0.0923. In the case of UUUGGUUUGGAAAAGGUAC against KMT5A, the seed-corrected z-score is reported as 0.072. In the case of UUUCUUCCCAGGUGUCUUG against PTHLH, the seed-corrected z-score is reported as -2.12. With UUCGCUGUCACUGUGGUUG against FAM134C the seed-corrected z-score was -1.48. ACUCUUUUUAAGGUGCUUC against DTX1 showed a seed-corrected z-score of -3.91. For AUGGUUCAAACAUAGGAUG against WNK1, the seed-corrected z-score was -2.09. For AAAGUUACUCUUCCAAACC against POC1A, the seed-corrected z-score was -2.67. UAGUGGAUGUCAAACGAGG against CTSD showed a seed-corrected z-score of 0.501. For UUGUCUUUUACUUCCAUCC against CLEC7A, the seed-corrected z-score was -1.06. In the case of AUAGAGCUUAUAGAAGCGG against USP11, the seed-corrected z-score is reported as 0.792. For UUCGGUGUCAAUAACUGUG against BCAS3, the seed-corrected z-score was -1.77. UAUUUGUCCAGGUAUGGUG against ERRFI1 showed a seed-corrected z-score of -0.215. UGACUGUAAACAGAGGCGG against SSR4 showed a seed-corrected z-score of -0.396. In the case of UUGCGUUCCACAUGUUGAC against PRDM7, the seed-corrected z-score is reported as -9.3. Sequence AAGUCUUCAAGAUCUAUUC against FGL2 has a seed-corrected z-score of 0.334. Work on UAUAUCUGCAACACGGUGG against SND1 yielded a seed-corrected z-score of 0.153. For UUUAUGCUGAGUCCCAUAG against APBB1IP, the seed-corrected z-score was -2.98. For AUCAAUGACAUAAUCGCUG against SHANK3, the seed-corrected z-score was -0.601. With AAGAAUUCCAUACAUCUUC against ACKR1 the seed-corrected z-score was -0.0448. UAUGGUGUAAGUUUUCGGG against FARSB gave a seed-corrected z-score of 0.451. For UCACGGUCAACAAAGUAGG against BRINP1, the seed-corrected z-score was -2.87. AUUGUAAUCGCGAAUAUCC against MESDC2 showed a seed-corrected z-score of 0.809. For UUUACGACGCAUCUCAGCC against ARCN1, the seed-corrected z-score was -2.64. UGAUCUGCUAGGCAAGAGG against FASTKD1 showed a seed-corrected z-score of -0.665. In the case of UCCUUGGACAUCAAGAGCC against C16orf91, the seed-corrected z-score is reported as -0.516. With UUCAGUACCAGGCUGGGUG against COMT the seed-corrected z-score was 0.499. Work on UCCCGGUACAUGUUGUGGG against RPL18A yielded a seed-corrected z-score of -2.34. In the case of UUGGUUGCAUCCCUGUCCG against PPP1R27, the seed-corrected z-score is reported as -3.59. Sequence UCUCUGUCCUCAAAAGUGG against CLCN4 has a seed-corrected z-score of -0.277. Sequence UCGUCUAUUGAUGAUGUCG against AQR has a seed-corrected z-score of -2.1. In the case of AAAGCGACACCUGUCAGUC against IKBKAP, the seed-corrected z-score is reported as -0.0431. In the case of UCUGGUUUUUGUACCCGCC against LOC403323, the seed-corrected z-score is reported as -0.673. Sequence AGCAGGAUAAAAACGAUCU against TMC4 has a seed-corrected z-score of 0.756. Sequence UUGGAAUACAUUGCCGUUC against SSR1 has a seed-corrected z-score of -0.807. For UUGCGGGUGACAAUCUCCC against CROCC, the seed-corrected z-score was 0.165. For AUAGUCACAAAUGAAUCCG against PLS3, the seed-corrected z-score was 0.171. For AAAGUGUCUAGCCCUAUGG against MESP1, the seed-corrected z-score was 0.768. For UGUUUUAACUGCUGUAUCC against RP9, the seed-corrected z-score was 0.734. In the case of UCACGUGUAAAGGAUCACG against RTN4IP1, the seed-corrected z-score is reported as 0.0887. UAUUAGUCCCGGACGAAUG against SCAF8 showed a seed-corrected z-score of -0.115. In the case of AAGCGGAAAAUCUUGAUGC against SLC26A2, the seed-corrected z-score is reported as 0.168. For AAAUCUUGAUCUGUGACUC against EN2, the seed-corrected z-score was 0.225. For AUUGUUGUCCAUAAUAGGC against IKZF2, the seed-corrected z-score was -0.0322. For GUCUCUGGUACCUGUGUGC against LOC440300, the seed-corrected z-score was -0.25. Sequence UGUCUGUUGAUGGCCAAGC against AMELX has a seed-corrected z-score of 0.157. Work on UGACGGCUGGUCGUGAUCU against SPDYE2 yielded a seed-corrected z-score of 0.00759. Work on UCACUGUCAAUCAUGCGCU against CACNG1 yielded a seed-corrected z-score of -1.04. UUGGGAUAAUGAUUGUUAC against OR10AG1 showed a seed-corrected z-score of -0.676. UCUUGGUCCUCUGGCAGUC against TMEM116 showed a seed-corrected z-score of -0.118. ACAUAGGUUGGGUCGAUCC against XYLT2 gave a seed-corrected z-score of -1.65. AUCCUUAAUGUAACUAUUG against C12orf60 showed a seed-corrected z-score of 0.108. With UAUUAGGAGAUAUGAAGUG against PSMB7 the seed-corrected z-score was 0.622. UCCUUUAACGGGAUCUUGU against PI3 showed a seed-corrected z-score of 0.267. For UAUUCUACCUCGUACCUCC against TBC1D22B, the seed-corrected z-score was -0.239. With UUGACUGUCACUGAGGUAG against SDK2 the seed-corrected z-score was -0.0428. With AUAAAACUCAUCUGAGUCC against CYP11B2 the seed-corrected z-score was 0.754. For UCUGUUUUCAGGUCUUCCA against PMM1, the seed-corrected z-score was 0.485. With UCUUGUUCCACCACGUCUC against GRID2 the seed-corrected z-score was 0.102. UGCGUGUCUUCUUUAACCU against FAM174B showed a seed-corrected z-score of -0.0387. UUAUAACCACUGACUCUCC against MIPEPP3 gave a seed-corrected z-score of 0.124. For UUCAGCAUCUUUGUCGACC against RTFDC1, the seed-corrected z-score was -0.168. For UCUUUGCUAGGUAAAAAGC against PRUNE, the seed-corrected z-score was 1.32. Work on UUCUAAUCUAGUGAUUAGC against LDB2 yielded a seed-corrected z-score of 0.172. For UUCGUCCUUAUGCUCUUUC against HOXA7, the seed-corrected z-score was 0.383. Sequence UCAGGGCAUAGAUAAGUGG against OR10W1 has a seed-corrected z-score of -2.86. Work on AUUUUGAACAUGUUUGCUG against NAPA yielded a seed-corrected z-score of 0.31. For UAGUCGAACACCAAGAGGG against CDH3, the seed-corrected z-score was -0.271. AUAUCUUCGAAAGUAAAUC against RPF2P1 gave a seed-corrected z-score of 1.14. For UCUGCUGAUAGCAAUGGGC against ZNF512B, the seed-corrected z-score was -2.13. With UUCCUUAGCACCAUUGAUG against MMADHC the seed-corrected z-score was 1.09. UACGUGAGCUUGUACAGCC against MTTP gave a seed-corrected z-score of -0.0803. AAACCAAUAGGAAUUGACU against HINT3 gave a seed-corrected z-score of 0.612. With UUUACGAAGUUUUUGAUAG against EML1 the seed-corrected z-score was -0.287. With AUAGAUACUGGGAGGUUUG against UBE2J2 the seed-corrected z-score was 0.783.

From PubChem BioAssay AID1159506 (National Center for Advancing Translational Sciences (NCATS), 2015)
